# Data: PubChem BioAssay (NCI)
# Where “and” joins values, the source holds several entries; their conditions need not be identical. Identical values can stand only once. About 83,000 compounds went through this panel and 20% of them were active in at least one assay; those are over-represented in the sample as a whole.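 Percent growth is the endpoint: 0 to 100 indicates growth inhibition (40 means 60% inhibition), 0 means no net growth, and negative values indicate cell death.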 Values without a mark were called inactive. Calls of active or inactive are those of the source. The calls were made as follows: active = growth percent below 10; inactive = the rest.
# Test system: MDA-MB-468 breast
# Test: NCI-60 one-dose screen, 48 h (100 = growth as untreated, 0 = no growth, -100 = all killed)
# Settings: 10 µM unless noted
row,SMILES,growth
1,CC[C@H](C)[C@H]1NC(=O)[C@@H]([C@H](O)C(C)C)NC(=O)[C@@H](C)N(C)C(=O)[C@H](C)N(C)C(=O)[C@H](CC(C)C)NC(=O)[C@H](CC(C)C)N(C)C(=O)[C@H](C)N(C)C1=O,-5.6% (active)
2,Oc1ccccc1/C=N/Nc1nc(N/N=C/c2ccccc2O)nc(N2CCOCC2)n1,39.2%
3,CC1SC(c2ccccc2O)N(NC(=O)CCC(=O)c2nc3ncccc3[nH]2)C1=O (stereo not given),88.1%
4,C#Cc1cccc(NC(=O)Nc2cccc(N=C=S)c2)c1,106% [8.25 µM]
5,O=C1C=Cc2ccccc2/C1=C/c1nc(-c2ccccc2)oc1O,88.6%
6,N#Cc1c2c(c(N)[nH]c1=O)C(=O)NC2(O)c1ccccc1 (stereo not given),104%
7,COc1ccc(/C=C(\C#N)c2ccc([N+](=O)[O-])cc2)c2ccccc12,84.7%
8,COc1ccc2sc3c(NCCCN)nc4ccccc4c3c(=O)c2c1,48.6%
9,Clc1ccc2nc(CI)c(CI)nc2c1,55.6%
10,CCN(CC)CCOC(=O)c1cccnc1,94.9%
11,O=S(=O)(NCCNc1nccc(-c2c(-c3cccc(F)c3)nc3sccn23)n1)c1ccc(Cl)cc1,64.5%
12,CCOC(=O)c1cc(C(=O)c2ccc(OC)c(OC)c2)n2ccc(-c3ccccn3)cc12,74.9%
13,N#C/C(=C\c1ccc(-c2ccc(Cl)c(Cl)c2)o1)c1nc(-c2ccco2)cs1,-38.2% (active)
14,O=C(O)/C=C/C=C/c1ccccc1,93.6% and 112%
15,NCC(=O)NS(=O)(=O)OC[C@H]1O[C@@H](n2cnc3c(N)ncnc32)[C@H](O)[C@@H]1O,-34.3% (active)
16,C#C[C@]1(O)CC[C@H]2[C@@H]3CC=C4c5nc(Nc6ccc(OC)cc6OC)sc5CC[C@]4(C)[C@H]3CC[C@@]21C,-6.78% (active)
17,O=C1/C(=C\c2ccc(Cl)cc2)CN(C(=O)c2ccccc2)C/C1=C\c1ccc(Cl)cc1,-17.7% (active)
18,CC(C)(C)c1cc(O)c(O)c(C(C)(C)C)c1,40.4%
19,O=C1NN(c2ccccc2)C(c2ccc(Cl)cc2)N2CCC[C@H]12 (stereo not given in full),98.7%
20,O/N=C/c1ccc(O)cc1O,121%

row,SMILES,growth
1,CC(=O)c1c(/C=C/c2ccc(C)cc2)c2ccccc2[nH]c1=O,110%
2,c1ccc(-c2n[nH]c(-c3ccccn3)n2)nc1,100%
3,Cc1ncsc1CCO,99.2% and 107%
4,CCOC(=O)c1c(C)nc2c(c1N)/C(=C/c1ccc(OC)cc1)C(=O)N2Cc1ccc(F)cc1,-16.4% (active)
5,CCOC(=O)C1C(=O)NC(C(=O)OCC)(C(=O)OCC)C1CC (stereo not given),108%
6,O=C(CO[N+](=O)[O-])Nc1ccc(C(=O)/C=C/c2ccc(Cl)cc2)cc1,48.7%
7,CCOC(=O)Nc1ccc(C(=O)/C=C/c2ccccc2)cc1,94%
8,O=C1OCC2=C1C(c1ccncc1)c1cc3c(cc1N2CCO)OCO3 (stereo not given),96.3%
9,COc1ccc(/C=C2/CN(C(=O)c3ccccc3F)C/C(=C\c3ccc(OC)cc3)C2=O)cc1,1.01% (active)
10,Cc1ccc(N2C3c4ccccc4N(S(=O)(=O)c4ccc(C)cc4)C2c2ccccc2N3S(=O)(=O)c2ccc(C)cc2)cc1,120%
11,CCC(C)NCC(=O)O (stereo not given),100%
12,COc1ccc(NC2=C(Br)C(=O)C(C)=C(C)C2=O)cc1OC,-66.6% (active)
13,COC(=O)[C@@H]1CCCN1C(=O)[C@H]1CCCN1C(=O)[C@@H](Cc1c[nH]c2ccccc12)NC(=S)Nc1cc(C(F)(F)F)cc(C(F)(F)F)c1,29.2%
14,CNC(=O)c1ccc(C)c(-n2c(C)cc(OCc3ccc(F)cc3F)c(Br)c2=O)c1,53.4% and 63.5%
15,CCOC(=O)N1CCN(c2nc(Nc3cc(C)[nH]n3)c3ccccc3n2)CC1,30.6%
16,COc1ccc(Nc2ncnc3ccc(-c4cncc(NS(C)(=O)=O)c4)cc23)cc1Cl,-10.1% (active)
17,Cc1ccc(C(=O)c2ccc(C)cc2)cc1,91%
18,Cn1ccnc1C(=O)/C=C/c1ccc(NC(=O)Nc2ccc(Cl)cc2)cc1,43.9%
19,N#Cc1ccc(O)c(C2=NCC(c3ccc(-c4ccccc4)cc3)O2)c1 (stereo not given),26.9%
20,O=C(/C=C/C12c3ccccc3C(c3ccccc31)C1C(=O)NC(=O)C12)c1ccc(Cl)cc1Cl (stereo not given),23.8%
